Several values for one entry are separate records, joined by “and”; a condition that tells them apart may be missing. Equal entries are not always repeated. A structure can be active in one record and inactive in another. Activity calls are given as the source filed them.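 The calls were made as follows, unless noted: active = mean z-score across replicates of 1.96 or higher in either the MELAS or the Rieske mutant cell line; inactive = the rest.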
Experiments:
[1] = P. berghei load reduction in hepatocytes – cell-based, HepG2, luciferase luminescence, HepG2 viability, primary screen (AID 624349; in the data active = parasite load remaining mostly below about 12%, no sharp cut-off; inactive = mostly above about 10%;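 also: 100% = mean of DMSO negative control wells on the same plate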); settings: P. berghei liver stage in HepG2, luciferase luminescence, concentration not given here; parasite load remaining: stronger effect = lower value; viability: measured here: HepG2 viability without parasites
[2] = Wnt pathway potentiators raising nuclear beta-catenin – imaging, WNT3A-conditioned medium, mouse C2C12, NPC library, primary screen (AID 1117326; in the data active = nuclear beta-catenin stimulation mostly above about 4.2%, no sharp cut-off; inactive = mostly below about 10%; also: reference of the scale not given here); settings: stronger effect = higher value
[3] = stimulators of insulin release from INS-1E, primary screen, cell-based, 5 mM glucose, NPC library (AID 1117329;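 active = compound raises insulin release from rat beta cells at 5 mM glucose, no numeric limit stated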; also: reference of the scale not given here); settings: rat INS-1E insulin secretion, at 10 µM, stronger effect = higher value
[4] = growth inhibition of GSK3B-pretreated HCT116 cells – cell-based, CellTiter-Glo, 0.2 to 20 µM (AID 1117336;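 active = compounds lowering colon cancer cell viability after pretreatment blocking the GSK3B kinase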); settings: HCT116 viability after GSK3B inhibitor, at 20 µM, stronger effect = higher value
[5] = inhibition of endothelial tube formation, primary screen, imaging, VEGF stimulated, CD31 staining, tube area, NPC library (AID 1117340;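 active = compound that reduces growth-factor-driven endothelial tube area in a mixed cell culture, no cutoff stated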); settings: VEGF-stimulated ADSC/ECFC co-culture, at 10 µM, stronger effect = higher value
[6] = GLP1 release stimulators, primary, NCI-H716, NPC library (AID 1117341;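 active = compound raises GLP1 secretion from the human gut endocrine cells, with no numeric limit stated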; also: reference of the scale not given here); settings: NCI-H716 cells, at 10 µM, stronger effect = higher value
[7] = HCT116 colon cancer cell growth inhibition, primary screen, CellTiter-Glo luminescence, NPC library (AID 1117342;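 active = compounds that lower survival of HCT116 colon cancer cells in the luminescence readout, no numeric limit stated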); settings: at 20 µM (top of the series)
[8] = reduced SW480 viability measured with CellTiter-Glo, NPC library, primary (AID 1117343;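 active = compounds that lower viability of the colon cancer cells in the luminescence readout, with no numeric limit stated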); settings: CellTiter-Glo luminescence; at 20 µM (top of the series) unless noted
[9] = NPC library primary testing for decreased DLD-1 cell viability via CellTiter-Glo (AID 1117346;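 active = compounds that lower survival of DLD-1 colon cancer cells in the luminescence readout, no cutoff given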); settings: DLD-1 viability, CellTiter-Glo luminescence; at 20 µM (top of the series)
[10] = viability loss with induced miR-34 in A549 – imaging, A549 dox-inducible miR-34, nuclei and caspase counts, primary screen (AID 1347080;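 active = compounds whose cell count with miR-34 switched on is under 0.7 times the count with it off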); settings: A549 miR-34 inducible, Hoechst nuclei count, 48 h
[11] = MELAS cybrid and Rieske KO viability enhancers – cell-based, MELAS cybrids, Rieske KO mouse fibroblasts, CellTiter-Glo, primary screen (AID 1508586); settings: low glucose;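 also: z relative to plate mean and SD of compound and empty wells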
[12] = galactose survival enhancers in mitochondrial complex I cybrids – cell-based, galactose medium, ATP luminescence, primary screen (AID 1645843;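 active = z-score of at least 1.8 in each of two replicates, scored against plate mean and spread of sample wells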;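 also: positive z means more ATP and so rescue of galactose-driven cybrid death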); settings: complex I mutant cybrid cells, 72 h, stronger effect = higher value
[13] = target: NAD(+) hydrolase SARM1 (Homo sapiens) (UniProt Q6SZW1); test: blocking NAD cleavage by SARM1 SAM-TIR – cell lysate, NAD-Glo luminescence (AID 1508614;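 active = compound whose remaining NAD level is above about 45 nM, limit read from the data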;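 also: higher remaining NAD means stronger inhibition of SARM1 NADase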); settings: SAM-TIR HEK293T lysate NADase, at 1 µM, stronger effect = higher value
[14] = stronger effect = lower value, cell number ratio, induced over uninduced
[15] = measured here: relative caspase fold change +Dox/-Dox
[16] = measured here: total cells with miR-34 induction, stronger effect = lower value
[17] = measured here: total cells without miR-34 induction
[18] = MELAS cybrid survival, CellTiter-Glo 48 h, stronger effect = higher value
[19] = Rieske KO mouse fibroblast survival, CellTiter-Glo 72 h

NAD(+) hydrolase SARM1 (Homo sapiens), sequence (Q6SZW1 whole entry, looked up): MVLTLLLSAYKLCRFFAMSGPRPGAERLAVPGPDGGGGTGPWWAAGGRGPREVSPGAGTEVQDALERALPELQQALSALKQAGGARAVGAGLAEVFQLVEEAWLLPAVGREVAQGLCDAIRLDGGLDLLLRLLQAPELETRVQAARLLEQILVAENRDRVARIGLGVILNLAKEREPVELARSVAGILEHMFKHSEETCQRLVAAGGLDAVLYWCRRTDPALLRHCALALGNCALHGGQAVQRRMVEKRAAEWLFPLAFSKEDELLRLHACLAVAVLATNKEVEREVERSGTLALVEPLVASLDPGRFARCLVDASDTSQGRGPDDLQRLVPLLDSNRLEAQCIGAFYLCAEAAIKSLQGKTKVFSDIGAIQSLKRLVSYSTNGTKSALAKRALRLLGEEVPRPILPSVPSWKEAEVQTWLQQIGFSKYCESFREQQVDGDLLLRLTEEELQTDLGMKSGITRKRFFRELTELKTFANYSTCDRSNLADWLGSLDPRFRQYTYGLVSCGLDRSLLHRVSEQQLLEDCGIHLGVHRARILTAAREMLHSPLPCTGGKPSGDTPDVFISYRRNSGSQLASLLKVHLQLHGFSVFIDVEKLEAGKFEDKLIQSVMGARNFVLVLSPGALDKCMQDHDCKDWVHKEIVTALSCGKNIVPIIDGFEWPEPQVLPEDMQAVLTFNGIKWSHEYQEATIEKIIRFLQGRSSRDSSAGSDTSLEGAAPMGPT

SMILES | parasite load remaining [1] | viability [1] | nuclear beta-catenin stimulation ([2]; at 10 µM) | nuclear beta-catenin stimulation ([2]; stimulation, at 2 µM) | insulin secretion stimulation [3] | viability decrease [4] | tube area decrease [5] | GLP1 secretion stimulation [6] | inhibition of viability [7] | viability decrease (inhibition) [8] | viability decrease (inhibition) [9] | fold change [10, 14] | fold change [10, 15] | cell count [10, 16] | cell count [10, 17] | z-score [11, 18] | z-score [11, 19] | z-score [12] | remaining NAD [13]
CC(C)Nc1cccnc1N1CCN(C(=O)c2cc3cc(NS(C)(=O)=O)ccc3[nH]2)CC1 | 42.2% (inactive) | 102% | 0.8% (inactive) | -0.4% | -1.5% (inactive) | -11.6% (inactive) | -1.5% (inactive) | 2.1% (inactive) | 28.8% (inactive) | 0.9% (inactive) | -21.2% (inactive) | 0.904 (inactive) | 1.31 | 9200 | 10200 | 0.775 (inactive) and 1.98 (active) | 0.201 and 1.19 | 0.98 (inactive) | 
C[C@H](NCCc1ccc(O)cc1)[C@H](O)c1ccc(O)cc1 | 80.4% (inactive) and 86.8% (inactive) | 111% and 73.3% | -1.4% (inactive) | -0.2% | 4.3% (inactive) | -8.6% (inactive) | 5.1% (inactive) | -4.3% (inactive) | 4.7% (inactive) | 0.4% (inactive) | -16.7% (inactive) | 0.881 (inactive) and 0.9 (inactive) | 1.49 and 0.723 | 8830 and 9090 | 10000 and 10100 | -0.276 (inactive) and 0.441 (inactive) | -0.155 and 0.32 |  | 
CCCC(=O)OCOC(=O)C1=C(C)NC(C)=C(C(=O)OC)C1c1cccc(Cl)c1Cl (stereo not drawn) |  |  | 15.7% (inactive) | 12.3% | 3.9% (inactive) | -9.1% (inactive) | -4.1% (inactive) | 5.1% (inactive) | 25.4% (inactive) | 6.5% (inactive) | 14.3% (inactive) | 0.959 (inactive) and 0.978 (inactive) | 0.415 and 0.463 | 8260 and 7700 | 8610 and 7870 | 0.611 (inactive) and -0.319 (inactive) | -0.278 and 0.00408 | -1.31 (inactive) | 
CC(C)(CO)[C@@H](O)C(=O)NCCCO | 20.9% (inactive) and 97.7% (inactive) and 20.3% (inactive) | 47.1% and 90.5% and 98.9% | 1.6% (inactive) | 1.3% | -2.9% (inactive) | -4.45% (inactive) | 10.3% (inactive) | 3.1% (inactive) | 4.3% (inactive) | 100% (active) | -5.1% (inactive) | 0.883 (inactive) and 0.939 (inactive) | 1.21 and 2.44 | 8270 and 12000 | 9370 and 12800 | 0.185 (inactive) | 0.0963 |  | 10 nM (inactive)
OCCOCCN1CCN(C(c2ccccc2)c2ccc(Cl)cc2)CC1 (stereo not drawn) | 40.8% (inactive) and 106% (inactive) | 45.3% and 147% | 3.6% (inactive) | 2.4% | 4.2% (inactive) | -78.9% (inactive) | 28% (inactive) | 13.3% (inactive) | 38.2% (inactive) | 46.4% (inactive) | 14.4% (inactive) | 0.893 (inactive) and 0.907 (inactive) and 0.862 (inactive) | 1.48 and 0.309 and 0.812 | 8690 and 7710 and 8370 | 9730 and 8500 and 9700 | -0.954 (inactive) and -0.244 (inactive) and -0.546 (inactive) | 0.434 and -0.172 and -0.069 | -0.645 (inactive) | 
COc1nccnc1NS(=O)(=O)c1ccc(N)cc1 |  |  | 1.5% (inactive) | 3.9% | 1.7% (inactive) | 3.6% (inactive) | 2.9% (inactive) | 2.7% (inactive) | 6.8% (inactive) | -1.3% (inactive) | -5.6% (inactive) | 0.87 (inactive) | 0.163 | 9240 | 10600 | 0.483 (inactive) | -0.166 | -0.33 (inactive) | 
Cc1ncc(C[n+]2csc(CCO)c2C)c(N)n1 | 161% (inactive) and 60.9% (inactive) | 98.2% and 74.9% | -1.9% (inactive) | -0.8% | 3.8% (inactive) | -12.9% (inactive) | -6.7% (inactive) | -1.3% (inactive) | 5% (inactive) | 7.9% (inactive) | 1.8% (inactive) | 0.836 (inactive) | 1.04 | 8780 | 10500 | 0.823 (inactive) | 0.201 |  | 10 nM (inactive)
O=P(O)(O)OC(CO)CO |  |  | 0.1% (inactive) | 0.7% | 1.2% (inactive) | 3.9% (inactive) | 14.1% (inactive) | -1.6% (inactive) | -0.7% (inactive) | -2% (inactive) | -3.3% (inactive) | 0.854 (inactive) | 0.424 | 8550 | 10000 | 0.561 (inactive) | -0.261 | 0.385 (inactive) | 
CC(=O)N(CC(O)CO)c1c(I)c(C(=O)NCC(O)CO)c(I)c(C(=O)NCC(O)CO)c1I (stereo not drawn) | 114% (inactive) and 69.4% (inactive) | 108% and 73.4% | -2.4% (inactive) | -1.5% | 7% (inactive) | -5% (inactive) | 1.5% (inactive) | -5.6% (inactive) | 4.5% (inactive) | 4.9% (inactive) | 0.4% (inactive) | 0.842 (inactive) | 1.09 | 8930 | 10600 | 0.412 (inactive) | -0.115 |  | 10 nM (inactive)
CC(=O)OCC(=O)[C@@]1(OC(C)=O)[C@@H](C)C[C@H]2[C@@H]3C[C@H](F)C4=CC(=O)C=C[C@]4(C)[C@@]3(F)[C@@H](O)C[C@@]21C | 91.6% (inactive) and 91.1% (inactive) | 118% and 76.3% | 2.1% (inactive) | 0.9% | 15.2% (inactive) | 4% (inactive) | -8.8% (inactive) | 1.7% (inactive) | 17.6% (inactive) | 16.6% (inactive) | 7.1% (inactive) | 0.811 (inactive) | 1.36 | 7160 | 8820 | -0.532 (inactive) | -0.0519 |  | 10 nM (inactive)

Source: PubChem BioAssay
